# Experimental data taken from PubChem BioAssay (NCI).
# About 79,000 compounds went through this panel and 15% of them were active in at least one assay; those are over-represented in the sample as a whole. Values without a mark were called inactive. The source made the active and inactive calls. Rule as the data show it: active = growth inhibition above about 70%; inactive = the rest.
# How the values were obtained:
# [1] = NCI Yeast Anticancer Drug Screen. Data for the rad50 strain (AID 155);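 also: 0% = growth of vehicle-only cultures of the same strain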; conditions: S. cerevisiae rad50 strain growth inhibition, hits give high values
# How it was run: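 A DNA repair-deficient yeast mutant serves as the test organism; compound-induced growth inhibition is calculated against vehicle-treated cells.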
# [2] = NCI Yeast Anticancer Drug Screen. Data for the mec2-1 strain (AID 157); conditions: S. cerevisiae mec2-1 strain, hits give high values
# How it was run: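 Compounds were applied to mec2-1 yeast cells. Their growth was then compared with that of vehicle-treated cultures to give growth inhibition.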
# [3] = NCI Yeast Anticancer Drug Screen. Data for the sgs1 mgt1 strain (AID 161);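 also: 0% = growth of cultures given vehicle only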; conditions: S. cerevisiae sgs1 mgt1 strain, hits give high values
# How it was run: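 This yeast growth screen uses a strain with defined DNA-repair lesions; compound-treated growth is compared with vehicle-treated growth.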
# [4] = NCI Yeast Anticancer Drug Screen. Data for the cln2 rad14 strain (AID 165);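 also: 0% = growth equal to vehicle treated cultures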; conditions: S. cerevisiae cln2 rad14 strain, hits give high values
# How it was run: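 Strain: cln2 rad14 yeast, altered in cell cycle control and DNA damage repair. Read-out: growth inhibition vs vehicle.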
# [5] = NCI Yeast Anticancer Drug Screen. Data for the bub3 strain (AID 167); conditions: S. cerevisiae bub3 mutant strain, hits give high values
# How it was run: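 Inhibition values come from growth of compound-treated mutant yeast normalised to vehicle-treated controls.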
# [6] = NCI Yeast Anticancer Drug Screen. Data for the mlh1 rad18 strain (AID 175); conditions: S. cerevisiae mlh1 rad18 strain growth inhibition, hits give high values
# How it was run: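 A repair-deficient yeast strain is exposed to test compound, and growth is scored relative to vehicle-treated controls.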
# [7] = at 5.0 µM (retest, dose inferred, filed as 0.5)
# [8] = at 50.0 µM (retest, dose inferred, filed as 5.0)
SMILES,"growth inhibition [1, 7]","growth inhibition [1, 8]",growth inhibition ([1]; at 50.0 µM),"growth inhibition [2, 7]","growth inhibition [2, 8]",growth inhibition ([2]; at 50.0 µM),"growth inhibition [3, 7]","growth inhibition [3, 8]",growth inhibition ([3]; at 50.0 µM),"growth inhibition [4, 7]","growth inhibition [4, 8]",growth inhibition ([4]; at 50.0 µM),"growth inhibition [5, 7]","growth inhibition [5, 8]",growth inhibition ([5]; at 50.0 µM),"growth inhibition [6, 7]","growth inhibition [6, 8]",growth inhibition ([6]; at 50.0 µM)
CSC(=S)N/N=C(/C)CC(C)C,25%,94% (active),57.1%,14%,94% (active),93% (active),10%,92% (active),45.8%,-5%,88% (active),66.8%,24%,95% (active),95.8% (active),16%,95% (active),54%
CC(C)(C)c1ccc(O)c(CN(Cc2c(O)ccc3ccccc23)C2CCCCC2)c1,22%,99% (active),98% (active),17%,98% (active),98.2% (active),13%,99% (active),98% (active),-12%,97% (active),97.7% (active),-3%,99% (active),97.4% (active),–,–,–
CCOC(=O)c1c(Cl)nc2ccccc2c1N=[N+]=[N-],-10%,77% (active),79.3% (active),14%,95% (active),82.5% (active),-13%,93% (active),88.7% (active),20%,86% (active),58%,-21%,81% (active),86.8% (active),–,–,–
COc1ccc(C2SCC(=O)N2c2ccc(-c3ccc(-n4c(-c5ccccc5)nc5ccccc5c4=O)cc3)cc2)cc1 (stereo unspecified),0%,33%,21.6%,1%,28%,34.1%,7%,57%,57.4%,42%,41%,13.5%,24%,69%,70.9% (active),18%,68%,58.1%
CCCCCCCCCCCCCCCCOCC(Cl)COP(=O)(O)OP(=O)(O)OCC1OC(n2cc(C)c(=O)[nH]c2=O)CC1O (stereo unspecified),27%,99% (active),86% (active),30%,94% (active),59.6%,90% (active),99% (active),93% (active),22%,85% (active),63.1%,50%,97% (active),79.5% (active),67%,97% (active),84.7% (active)
CSC(=S)OC1CC(n2cnc3c(NC(=O)c4ccccc4)ncnc32)OC1CO[Si](C)(C)C(C)(C)C (stereo unspecified),1%,-1%,6.5%,0%,2%,-3.65%,-1%,2%,10.4%,-1%,6%,73% (active),-1%,-5%,1.45%,0%,-1%,16.6%
CCOC(=O)C1=C(c2ccccc2)N(C)c2ccccc2S1,4%,55%,75.9% (active),4%,92% (active),80.7% (active),5%,64%,76.2% (active),-1%,-7%,-0.8%,2%,78% (active),87% (active),–,–,–
c1ccc(-c2c[nH]c(-c3ccccc3)c2-c2ccccc2)cc1,1%,90% (active),95.2% (active),-13%,93% (active),95.1% (active),-15%,94% (active),93.3% (active),-4%,80% (active),95% (active),7%,92% (active),83.4% (active),18%,94% (active),96.8% (active)
Cc1cccc(O)c(=O)c1,12%,98% (active),99.3% (active),-5%,99% (active),99.5% (active),2%,98% (active),99.5% (active),8%,95% (active),99.5% (active),9%,98% (active),99.4% (active),9%,96% (active),99.5% (active)
Cc1cc(Cc2ccc(Cl)cc2)ccc1O,0%,99% (active),56.4%,-8%,99% (active),46.1%,2%,99% (active),99.2% (active),-13%,99% (active),51.9%,-19%,99% (active),56.4%,6%,99% (active),47.9%
O=C(CCCN1CCc2[nH]c3cc(F)ccc3c2C1)c1ccc(F)cc1,-11%,97% (active),84.8% (active),-12%,98% (active),68%,-7%,98% (active),90% (active),-9%,94% (active),84.4% (active),-30%,98% (active),91.7% (active),–,–,–
Cn1c(C2CCC(=O)N2Cc2ccccc2)n[nH]c1=S (stereo unspecified),1%,0%,55.5%,-1%,-3%,22.4%,4%,-2%,74.4% (active),2%,3%,-1.85%,3%,-2%,62.5%,–,–,–
CCOC(=O)C(Cc1cn(S(=O)(=O)c2ccccc2)c2ccccc12)(NC(C)=O)C(=O)OCC,-2%,17%,61.8%,-11%,14%,17.3%,8%,30%,70% (active),15%,33%,-3.35%,-9%,21%,67.7%,5%,35%,75.5% (active)
CCC[CH2][Sn]([CH2]CCC)([O]C(=O)c1cc(OC)c(OC)cc1OC)[O][Sn]([CH2]CCC)([CH2]CCC)[O]C(=O)c1cc(OC)c(OC)cc1OC,94% (active),97% (active),88.5% (active),96% (active),98% (active),91% (active),96% (active),99% (active),91.5% (active),92% (active),98% (active),90.2% (active),97% (active),98% (active),90.5% (active),96% (active),97% (active),89% (active)
C/C=C/C(=O)NCC(C(C)C)/[N+]([O-])=N/O (stereo unspecified),94% (active),95% (active),91.8% (active),95% (active),95% (active),93.3% (active),97% (active),97% (active),93.3% (active),80% (active),82% (active),91.2% (active),87% (active),86% (active),91.8% (active),97% (active),97% (active),91.9% (active)
O=Cc1ccc([N+](=O)[O-])o1,36%,98% (active),99.6% (active),7%,99% (active),99.4% (active),13%,99% (active),99.6% (active),-1%,85% (active),98.6% (active),-3%,57%,99.8% (active),20%,99% (active),99.5% (active)
CCN(CC)CCC(=O)/C=C/c1ccc(Cl)c(Cl)c1,10%,97% (active),90% (active),0%,99% (active),93.1% (active),16%,56%,92% (active),14%,97% (active),90.4% (active),10%,98% (active),91.4% (active),–,–,–
O=S(=O)(Nc1ccc(Cl)cc1)c1ccccc1,-3%,50%,76.5% (active),-14%,32%,46%,1%,80% (active),47.7%,-9%,81% (active),20.9%,-8%,56%,53.9%,–,–,–
Cn1c2c(c3ccccc31)CCN(CCCN1CCN(c3cccc(Cl)c3)CC1)C2=O,32%,32%,79.2% (active),7%,7%,54.1%,22%,22%,78.7% (active),11%,11%,73.8% (active),2%,2%,80% (active),–,–,–
CCCC(=O)N(C(=O)CCC)C1=C(Cl)C(=O)c2ccccc2C1=O,55%,64%,29.9%,95% (active),95% (active),83.1% (active),56%,72% (active),75.1% (active),33%,65%,74.2% (active),91% (active),98% (active),87.4% (active),–,–,–
CCCCCN(CCCCC)CCNc1ccc(C)c2sc3ccccc3c(=O)c12,2%,96% (active),98.6% (active),7%,97% (active),97.3% (active),17%,97% (active),98.2% (active),5%,93% (active),95.7% (active),7%,97% (active),96.8% (active),9%,97% (active),97% (active)
